Reference: PubChem BioAssay (NCATS)
Records with an inconclusive call do not appear. A number with no mark means an inactive call. Calls follow the shape of the dose curve; as a rule, active = well fitted cell-killing curve with a large enough effect; inconclusive = small, poorly fitted or top-dose-only effect; inactive = flat fitted curve, though single readings scatter.
% is scaled to controls: 0 for no effect and ±100 for the full control effect.

Assay: Cell Viability - LYMP2-008 (AID 980);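 also: cells exposed to compound for 24 h at 37 °C; nearly all actives have a fitted effect of over 60% in size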
Settings: LYMP2-008 lymphoblastoid cell viability, qHTS; series mostly up to 92.2 µM; activity change, negative = cytotoxicity: at the top concentration
From the text: NIH Chemical Genomics Center [NCGC]
NIH Molecular Libraries Screening Centers Network [MLSCN]
National Institutes of Environmental Health Sciences [NIEHS]
National Toxicology Program [NTP]
We have developed a 1536-well cell-based assay for quantitative high throughput screening (qHTS) against a number of cell lines to determine in vitro cytotoxicity of small molecules. This particular assay uses a human lymphoblastoid cell line (LYMP2-008) purchased from Coriell Institute for Medical Research.
NCGC Assay Protocol Summary:
The CellTiter-Glo luminescent cell viability assay (Promega) is a homogeneous method to measure the number of viable cells in culture. The end point readout of this assay is based on quantitation of intracellular ATP, an indicator of metabolic activity, using the luciferase reaction. Luciferase catalyzes the oxidation of beetle Luciferin to oxyluciferin and light in the presence of ATP. The luminescent signal is proportional to amount of ATP present.
Using the CellTiter-Glo luminescent cell viability assay, the amount of cellular ATP was measured in the lymphoblastoid cell line with complete culture medium following compound treatment for 24 hours. The assay was performed in opaque white Kalypsys 1536-well plates. In the screen, tetraoctylammonium bromide was used as positive control. Library compounds were measured for their ability to cause acute toxicity in the cell line, as reflected by a decrease in intracellular ATP levels, in a concentration-dependent manner. […] AC50 values were determined from concentration-response data modeled with the standard Hill equation.
qHTS protocol for CellTiter Glo lymphoblastoid cellular assay
[Step] [Parameter] [Value] [Description]
1. Reagent; 5 uL; 2500 lymphoblastoid cells/well
2. Time; 5 hr; 37 C incubation
4. Controls; 23 nL; Tetraoctylammonium bromide 6.4pM to 92 uM
5. Time; 24 hr; 37 C incubation
6. Reagent; 5 uL; CellTiter Glo reagent
7. Time; 30 min; Room Temperature
8. Detection; Luminescence; Viewlux plate reader
Keywords: cell viability, cytotoxicity, lymphoblastoid cell line, luminescence, NTPHTS, NTPHTS_NCGC, NIEHS, DSSTox, MLSMR, MLSCN, NIH Roadmap, qHTS, NCGC
For `CC(=O)NS(=O)(=O)c1ccc(N)cc1`, the “activity change, negative = cytotoxicity” value was -4.67%. For `Nc1ccc(S(=O)(=O)c2ccc(N)cc2)cc1`, the “activity change, negative = cytotoxicity” value was -5.84%. In the case of `Cc1cc(C)nc(NS(=O)(=O)c2ccc(N)cc2)n1`, the “activity change, negative = cytotoxicity” value is reported as 1.28%. For `O=C(O)CCCCC1CCSS1` (configuration not stated), the “activity change, negative = cytotoxicity” value was -8.12%. For `CCN(CC)C(=O)c1cccc(C)c1`, the “activity change, negative = cytotoxicity” value was 4.52%. For `CC(=O)Nc1cccc(O)c1`, the “activity change, negative = cytotoxicity” value was -0.841%. For `Cc1cc(=O)[nH]c(=S)[nH]1`, the “activity change, negative = cytotoxicity” value was -9.43%. With `CCCCCCCC(=O)OCC(COC(=O)CCCCCCC)OC(=O)CCCCCCC` the “activity change, negative = cytotoxicity” value was -5.99%. In the case of `O=C(c1ccccc1)C(O)c1ccccc1` (configuration not stated), the “activity change, negative = cytotoxicity” value is reported as -7.33%. With `CC(=O)OCC(COC(C)=O)OC(C)=O` the “activity change, negative = cytotoxicity” value was -9.98%. For `CC(=O)Nc1ccc(C(=O)O)cc1`, the “activity change, negative = cytotoxicity” value was -6.35%. With `CC1CC(OC(=O)c2ccccc2O)CC(C)(C)C1` (configuration not stated) the “activity change, negative = cytotoxicity” value was -13.1%. With `FC(F)(F)C(Cl)Br` (configuration not stated) the “activity change, negative = cytotoxicity” value was -4.32%. With `O=C1C(c2[nH]c3ccccc3c2O)=Nc2ccccc21` the “activity change, negative = cytotoxicity” value was -5.79%. For `CCCCOC(=O)c1ccc(N)cc1`, the “activity change, negative = cytotoxicity” value was -12%. With `CC(=O)Nc1ccccc1` the “activity change, negative = cytotoxicity” value was 1.33%. For `CCCC(O)C(CC)CO` (configuration not stated), the “activity change, negative = cytotoxicity” value was -2.35%. With `O=C1c2cccc(O)c2C(=O)c2c(O)cccc21` the “activity change, negative = cytotoxicity” value was -26.5%. In the case of `COc1ccc(O)cc1`, the “activity change, negative = cytotoxicity” value is reported as -3.04%. In the case of `C=CCNC(N)=S`, the “activity change, negative = cytotoxicity” value is reported as -3.54%. In the case of `CCCCCC(N)=O`, the “activity change, negative = cytotoxicity” value is reported as -7.87%. For `Cc1c(N(C)C)c(=O)n(-c2ccccc2)n1C`, the “activity change, negative = cytotoxicity” value was 9.92%.
